Experimental data as given in PubChem BioAssay.
The source made the active and inactive calls.

Key:
[1] = target: Albumin (Bos taurus) (UniProt P02769); experiment: compounds binding labelled BSA control protein – biochemical, small-molecule microarray, Alexa647 label, 635/667 nm fluorescence, artefact control for SMM control protein annotation, profiling panel (AID 1118); details: BSA-A647 binding, fluorescence 635 nm, higher = more signal;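 further: score merges 667 nm emission intensity and signal-to-noise per printed compound spot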
[2] = probe aXIP binding to arrayed compounds – biochemical, NeuroSMM set, 635/667 nm fluorescence, primary screen (AID 1119); details: small-molecule microarray; higher = more signal, called active from +8 up or from −8 down unless noted;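 further: probe is the protein aXip251-270 applied at 1 µg/mL to compound-printed slides; binding of probe to printed compounds measured as 667 nm fluorescence plus signal to noise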
[3] = probe aNOTCH3 binding on compound microarray – biochemical, small-molecule microarray, 635/667 nm fluorescence, primary screen (AID 1120); details: higher = more signal; small-molecule microarray, probe aNOTCH3, fluorescence unless noted;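 further: probe is a biotin-tagged antibody raised against NOTCH3 rather than NOTCH3 protein; score merges spot fluorescence near 667 nm with spot signal to noise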
[4] = probe aNOTCH2 binding on compound microarray – biochemical, small-molecule microarray, 635/667 nm fluorescence, primary screen (AID 1121); details: higher = more signal; small-molecule microarray, probe aNOTCH2, fluorescence unless noted;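 further: score merges feature fluorescence read at 667 nm with its signal to noise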
[5] = target: Carbonic anhydrase 2 (Homo sapiens) (UniProt P00918); experiment: compounds binding carbonic anhydrase 2 – biochemical, small-molecule microarray, Alexa647-labelled CAII, profiling panel (AID 1122); details: CAII-A647 binding fluorescence, higher = more signal
[6] = COS7 lysate on small-molecule microarray, probe aHis, 635 nm (AID 1123); details: higher = more signal; small-molecule microarray, COS7 cell lysate, probe aHis, fluorescence unless noted;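 further: z-score combines 667nm fluorescence intensity with signal-to-noise per printed compound spot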
[7] = probe aLAP1 signal on lysate-treated microarray – cell lysate, small-molecule microarray, COS7 lysate, primary screen (AID 1124); details: higher = more signal; small-molecule microarray, COS7 cell lysate, probe aLAP1, fluorescence unless noted;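 further: lysate comes from COS7 cells expressing LAP1 and is applied at 0.3 µg/mL; score merges spot fluorescence near 667 nm with signal-to-noise over triplicate slides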
[8] = system: Sam68 (KHDRBS1); experiment: compounds binding KHDRBS1 protein – biochemical, small-molecule microarray, 635 nm fluorescence, primary screen (AID 1125); details: higher = more signal;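 further: score merges 667 nm channel intensity with signal to noise over triplicate slides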
[9] = system: Chordin-like protein 2 (CHRDL2); experiment: compounds binding chordin-like 2 – biochemical, small-molecule microarray, 635 nm fluorescence, primary screen (AID 1126); details: fluorescence 635 nm, higher = more signal;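 further: printed compound slides probed with Chrdl2 protein at 4 µg/mL for 1 h at 4 C; score merges 667 nm emission intensity with signal to noise over three replicate slides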
[10] = target: Concanavalin-A (Canavalia ensiformis) (UniProt P02866); experiment: compounds binding concanavalin A lectin – biochemical, small-molecule microarray, Alexa647 label, 635 nm, artefact control for SMM control protein annotation, primary screen (AID 1127); details: ConA-A647 binding fluorescence, higher = more signal;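 further: z combines 667 nm emission intensity with signal-to-noise across three replicate slides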
[11] = compounds binding Alexa647 anti-His antibody – biochemical, small-molecule microarray, 635 nm fluorescence, artefact control for SMM control protein annotation, primary screen (AID 1128); details: higher = more signal;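 further: score merges feature fluorescence with signal-to-noise for each printed compound spot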
[12] = system: Human papillomavirus type 1a E7 protein (residues 1-88); experiment: HPV1a E7 small-molecule binders, primary screen, biochemical, small-molecule microarray, residues 1-88, 635 nm (AID 1129); details: small-molecule microarray binding, fluorescence 635 nm; higher = more signal
[13] = target: Focal adhesion kinase 1 (Homo sapiens) (UniProt Q05397); experiment: PTK2 protein binding on printed compound slides – biochemical, small-molecule microarray, 635/667 nm fluorescence, BSA, DTT, primary screen (AID 1130); details: 635 nm fluorescence, higher = more signal;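 further: composite of spot emission at 667 nm and signal to noise over triplicate slides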
[14] = system: Fibrinogen (Alexa647-labelled); experiment: Alexa647-fibrinogen binding to printed small molecules – biochemical, small-molecule microarray, 635/667 nm fluorescence, artefact control for SMM control-protein annotation, profiling panel (AID 1131); details: fibrinogen-A647 binding fluorescence, higher = more signal;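 further: z-score merges 667 nm fluorescence with per-spot signal-to-noise over triplicate slides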
[15] = target: Follistatin (Homo sapiens) (UniProt P19883); experiment: FST protein binding to printed compounds – biochemical, small-molecule microarray, 635/667 nm fluorescence, primary screen (AID 1132); details: 635 nm fluorescence, higher = more signal
[16] = target: Fibroblast growth factor 2 (Homo sapiens) (UniProt P09038); experiment: basic fibroblast growth factor binding to printed compounds – biochemical, small-molecule microarray, 635/667 nm fluorescence, primary screen (AID 1133); details: FGF2, fluorescence 635/667, higher = more signal
[17] = JC-1 mitochondrial potential readout, lung cancer cells – cell-based, A549, JC-1 fluorescence, basal, 24 h, 100 nL, profiling panel (AID 1138); details: higher = more signal;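 further: A549 lung adenocarcinoma cells under basal conditions with no added stimulus; test concentration not given here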
[18] = system: Lefty1; experiment: Lefty1 protein binding to printed compounds – biochemical, small-molecule microarray, 635/667 nm fluorescence, primary screen (AID 1139); details: fluorescence 635/667, higher = more signal
[19] = system: wheat germ agglutinin (Triticum aestivum), Alexa647-labelled; experiment: Alexa647-WGA lectin binding to printed small molecules – biochemical, small-molecule microarray, 635/667 nm fluorescence, artefact control for SMM control-protein annotation, profiling panel (AID 1140); details: WGA-A647 binding, 635 nm fluorescence, higher = more signal;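 further: score merges 667 nm feature emission with signal to noise over triplicate slides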
[20] = target: Luciferin 4-monooxygenase (Photinus pyralis) (UniProt P08659); experiment: inhibition of purified Photinus pyralis luciferase – biochemical, luminescence, purified enzyme, 2006 set, primary screen (AID 1141); details: purified firefly luciferase, SteadyGlo luminescence, 30 min; higher = more signal, called active from +8 up or from −8 down unless noted;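 further: cell-free assay with purified firefly luciferase at 100 ng per well in PBS; test concentration not given here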
Sequence of Luciferin 4-monooxygenase (Photinus pyralis) (P08659 whole entry, looked up): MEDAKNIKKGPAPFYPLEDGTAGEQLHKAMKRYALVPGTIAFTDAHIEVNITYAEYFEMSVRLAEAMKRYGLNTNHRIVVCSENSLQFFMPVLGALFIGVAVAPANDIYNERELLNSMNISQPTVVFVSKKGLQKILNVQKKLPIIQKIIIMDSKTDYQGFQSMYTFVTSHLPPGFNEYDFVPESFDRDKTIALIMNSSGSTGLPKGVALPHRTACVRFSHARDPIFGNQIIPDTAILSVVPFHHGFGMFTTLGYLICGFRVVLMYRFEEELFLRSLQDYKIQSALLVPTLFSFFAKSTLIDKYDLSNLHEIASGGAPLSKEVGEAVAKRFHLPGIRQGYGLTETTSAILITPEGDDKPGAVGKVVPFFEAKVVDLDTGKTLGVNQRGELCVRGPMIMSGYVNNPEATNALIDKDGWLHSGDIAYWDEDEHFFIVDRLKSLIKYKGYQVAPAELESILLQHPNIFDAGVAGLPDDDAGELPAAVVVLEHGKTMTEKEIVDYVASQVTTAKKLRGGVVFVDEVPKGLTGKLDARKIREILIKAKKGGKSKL

Sequence of Concanavalin-A (Canavalia ensiformis) (P02866 whole entry, looked up): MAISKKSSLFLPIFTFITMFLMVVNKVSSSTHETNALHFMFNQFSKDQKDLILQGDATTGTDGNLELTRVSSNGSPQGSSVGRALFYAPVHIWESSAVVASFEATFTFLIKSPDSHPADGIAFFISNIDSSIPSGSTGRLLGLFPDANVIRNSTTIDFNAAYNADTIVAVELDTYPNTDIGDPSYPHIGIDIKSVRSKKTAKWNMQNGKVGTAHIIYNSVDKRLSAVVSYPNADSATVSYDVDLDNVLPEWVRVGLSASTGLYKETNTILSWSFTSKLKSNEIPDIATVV
Sequence of Fibroblast growth factor 2 (Homo sapiens) (P09038 whole entry, looked up): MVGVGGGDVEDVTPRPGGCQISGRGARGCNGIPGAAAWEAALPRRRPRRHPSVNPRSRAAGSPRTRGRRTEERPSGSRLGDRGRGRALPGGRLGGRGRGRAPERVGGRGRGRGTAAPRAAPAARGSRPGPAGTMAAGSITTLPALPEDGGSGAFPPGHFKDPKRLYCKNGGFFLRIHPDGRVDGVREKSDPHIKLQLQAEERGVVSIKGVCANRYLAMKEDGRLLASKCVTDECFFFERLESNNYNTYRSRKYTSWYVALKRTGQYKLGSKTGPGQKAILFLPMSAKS
Sequence of Focal adhesion kinase 1 (Homo sapiens) (Q05397 whole entry, looked up): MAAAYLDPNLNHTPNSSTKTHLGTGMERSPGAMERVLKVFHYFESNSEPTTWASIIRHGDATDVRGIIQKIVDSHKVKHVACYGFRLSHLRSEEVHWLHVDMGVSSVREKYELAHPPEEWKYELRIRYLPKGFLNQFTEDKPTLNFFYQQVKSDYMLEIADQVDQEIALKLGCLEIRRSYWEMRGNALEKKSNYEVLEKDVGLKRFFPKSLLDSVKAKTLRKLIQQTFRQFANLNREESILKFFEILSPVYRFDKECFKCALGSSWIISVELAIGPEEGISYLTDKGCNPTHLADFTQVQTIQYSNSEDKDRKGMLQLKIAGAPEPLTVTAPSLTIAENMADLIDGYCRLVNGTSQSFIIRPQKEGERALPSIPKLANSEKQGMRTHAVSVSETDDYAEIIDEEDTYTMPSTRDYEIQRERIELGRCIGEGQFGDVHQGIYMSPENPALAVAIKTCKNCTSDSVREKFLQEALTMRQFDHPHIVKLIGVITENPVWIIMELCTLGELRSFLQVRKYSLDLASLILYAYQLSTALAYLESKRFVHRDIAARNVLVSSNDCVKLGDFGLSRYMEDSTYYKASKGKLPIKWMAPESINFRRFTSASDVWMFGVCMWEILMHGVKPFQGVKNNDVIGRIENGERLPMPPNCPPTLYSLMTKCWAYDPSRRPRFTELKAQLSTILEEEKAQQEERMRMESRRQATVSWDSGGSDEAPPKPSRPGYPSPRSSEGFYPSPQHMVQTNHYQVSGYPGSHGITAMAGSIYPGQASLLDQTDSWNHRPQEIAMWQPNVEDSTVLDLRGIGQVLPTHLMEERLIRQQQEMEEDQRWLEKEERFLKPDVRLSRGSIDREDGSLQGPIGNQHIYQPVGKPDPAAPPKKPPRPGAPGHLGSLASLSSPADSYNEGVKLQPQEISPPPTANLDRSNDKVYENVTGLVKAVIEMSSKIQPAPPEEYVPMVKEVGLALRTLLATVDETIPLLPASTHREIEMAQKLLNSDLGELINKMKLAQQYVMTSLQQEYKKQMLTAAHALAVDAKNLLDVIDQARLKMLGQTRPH
Sequence of Follistatin (Homo sapiens) (P19883 whole entry, looked up): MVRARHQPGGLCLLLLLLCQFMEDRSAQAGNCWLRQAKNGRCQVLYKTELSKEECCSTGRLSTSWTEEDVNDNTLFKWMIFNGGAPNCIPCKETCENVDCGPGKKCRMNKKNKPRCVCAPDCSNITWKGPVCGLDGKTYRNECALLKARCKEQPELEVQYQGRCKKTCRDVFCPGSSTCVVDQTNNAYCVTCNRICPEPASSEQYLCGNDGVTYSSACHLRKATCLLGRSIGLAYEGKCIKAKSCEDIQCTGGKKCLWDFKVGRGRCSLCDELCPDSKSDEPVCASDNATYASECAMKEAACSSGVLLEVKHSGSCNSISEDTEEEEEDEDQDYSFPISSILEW
Sequence of Albumin (Bos taurus) (P02769 whole entry, looked up): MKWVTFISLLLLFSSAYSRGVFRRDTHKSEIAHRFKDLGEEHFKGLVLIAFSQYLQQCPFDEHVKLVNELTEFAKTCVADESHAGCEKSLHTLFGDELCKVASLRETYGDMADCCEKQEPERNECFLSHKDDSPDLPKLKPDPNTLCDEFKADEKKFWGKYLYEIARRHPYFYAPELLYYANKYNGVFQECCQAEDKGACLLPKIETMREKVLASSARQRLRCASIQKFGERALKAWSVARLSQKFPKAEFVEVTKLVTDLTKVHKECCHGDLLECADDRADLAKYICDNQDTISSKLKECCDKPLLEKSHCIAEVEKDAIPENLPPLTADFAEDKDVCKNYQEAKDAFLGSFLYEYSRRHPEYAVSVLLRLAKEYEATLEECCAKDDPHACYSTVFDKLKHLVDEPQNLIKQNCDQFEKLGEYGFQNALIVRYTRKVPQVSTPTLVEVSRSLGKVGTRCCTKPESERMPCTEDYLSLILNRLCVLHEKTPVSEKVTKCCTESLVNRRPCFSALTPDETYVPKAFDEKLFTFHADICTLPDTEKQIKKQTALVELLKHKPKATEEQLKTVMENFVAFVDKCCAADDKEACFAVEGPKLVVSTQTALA

| SMILES | composite z-score [1] | composite Z-score [2] | composite z-score [3] | composite z-score [4] | composite z-score [5] | composite z-score [6] | composite z-score [7] | composite z-score [8] | composite z-score [9] | composite z-score [10] | composite z-score [11] | composite z-score [12] | composite z-score [13] | composite z-score [14] | composite z-score [15] | composite z-score [16] | z-score [17] | composite z-score [18] | composite z-score [19] | z-score [20] |
| --- | --- | --- | --- | --- | --- | --- | --- | --- | --- | --- | --- | --- | --- | --- | --- | --- | --- | --- | --- | --- |
| C[C@H]1O[C@H]2C3=C(C(=O)[C@@H]4O[C@@H]4[C@@H]3O)[C@@H]1[C@@H]1[C@@H](C)OC=C3[C@@H](O)[C@H]4O[C@H]4C(=O)[C@]312 | 0.664 | 0.19 (inactive) | -0.0947 | -0.125 | 0.26 | -0.393 | -0.494 | -1.77 | -0.0769 | -1.83 | -0.652 | -0.539 | -0.27 | -0.727 | -0.72 | -0.0771 | 0.344 | -0.235 | 0.202 | -1.61 (inactive) |
| COC(=O)[C@H]1[C@H](c2ccccc2)C(=O)[C@]2(O)c3ccccc3O[C@@]12c1ccccc1 | 0.394 | 0.311 (inactive) | 0.0833 | -0.199 | -0.132 | 0.0246 | -0.0474 | 0.198 | 0.263 | 0.711 | -0.179 | 0.382 | 0.227 | 0.826 | 0.402 | 0.186 | 0.866 | 0.266 | 0.167 | -1.9 (inactive) |
| CCOC(=O)[C@H]1CC=C2C(=O)Oc3ccccc3[C@@H]21 | 0.445 | -0.123 (inactive) | -0.126 | -0.162 | 0.568 | 0.468 | 1.3 | -0.491 | -0.94 | 0.122 | 2.35 | -0.268 | 0.374 | -0.192 | -0.628 | -0.903 | -0.955 | -0.54 | -0.351 | 1.32 (inactive) |
| OCc1ccc(C2=CC(c3cccs3)N(Cc3cccc(OC(F)(F)F)c3)CC2)cc1 (stereo not given) | 0.343 | -0.375 (inactive) | -0.0596 | -0.115 | 0.197 | 0.609 | -0.368 | 0.277 | 0.396 | -0.426 | 2.04 | -0.38 | 0.147 | -0.365 | 0.663 | 0.108 | 0.944 | 0.704 | 0.173 | -1.26 (inactive) |
| CCCc1cc2c(n1Cc1ccco1)C(C)C1CN(C(=O)c3ccccc3)C(C)(C(=O)OC)C21 (stereo not given) | 0.953 | 0.829 (inactive) | 0.247 | 0.374 | 0.744 | 0.747 | 0.859 | 0.878 | 0.515 | 0.851 | 1.7 | 0.806 | 0.307 | 0.717 | 1.13 | -0.0321 | -0.0794 | 0.494 | 1.29 | -7.6 (inactive) |
| COc1cc2c(cc1O)C(C)N(C)CC2 (stereo not given) | 0.122 | 0.104 (inactive) | -0.0967 | -0.0877 | 0.545 | 0.594 | 0.209 | -1.24 | -0.432 | 0.519 | -0.0259 | -1.17 | -0.45 | -0.227 | -0.114 | 0.0683 | 0.599 | -0.692 | 0.0591 | -1.06 (inactive) |
| C=C(CC1(CNP(=O)(c2ccccc2)c2ccccc2)CC1)c1ccccc1 | 0.44 | -0.0318 (inactive) | 0.179 | 0.0312 | 0.809 | 1.2 | 0.399 | -0.975 | -0.754 | -0.139 | 0.679 | 0.626 | 0.0728 | 0.126 | -0.274 | -0.639 | 1.23 | -0.742 | 0.11 | 2.19 (inactive) |
| C[C@@H]1OC=C2[C@@H](O)[C@H]3O[C@H]3C(=O)[C@]23[C@H]1[C@H]1C2=C([C@@H](O)[C@H]4O[C@H]4C2=O)[C@@H]3O[C@@H]1C | -0.745 | 0.278 (inactive) | -0.063 | -0.147 | -0.355 | -0.934 | -0.266 | -1.86 | 0.584 | -0.66 | -0.317 | -0.556 | -0.171 | -0.559 | 0.0982 | 0.0979 | 0.774 | 0.277 | -0.351 | -0.563 (inactive) |
